aSyn 5UTR act: Activators via SNCA 5'UTR binding, MLPCN | 300,000 compounds, 7.1% hits | alpha-synuclein 5'UTR reporter, activators screen | activity score, % (tested at 7.5 µM), hits read low; in the data active = activity score below about -60%
Numbers without * were called inactive. Not all results are given here.

SMILES	aSyn 5UTR act
COc1cc(OC)cc(C(=O)Nc2sc3c(c2C(N)=O)CCC3)c1	-105*
COc1ccc(Nc2nc(N)c3ccccc3n2)c(OC)c1	-198*
COc1ccc(/C=C2\SC(=S)N(CCCC(=O)N3CCOCC3)C2=O)cc1	56
CC(C)CCNC(=O)C(=O)Nc1ccc2c(c1)N(S(=O)(=O)c1cccs1)CCC2	-73*
Cc1ccc(-c2nnc(SCC#CCOC(=O)c3ccco3)o2)cc1	-66*
CCOc1ccc(-c2cc(C(=O)NCCCn3ccnc3)c3cc(Br)ccc3n2)cc1	60
CC(C)c1ccc(/C=N/Nc2ccc(C(=O)O)cc2)cc1	85
O=C(Nc1nccs1)c1cc2c(s1)-c1ccccc1OC2	-218*
N/C(=N\NC(=O)c1ccc(Cl)cc1)c1cnccn1	-67*
COC(=O)c1ccc(/C=C(\C#N)c2ccccn2)cc1	-132*
CC(C)N1CCc2c(sc(NC(=S)NC(=O)c3ccccc3)c2C#N)C1	-143*
O=C(N/N=C/c1ccnc2ccccc12)c1ccccc1O	-62*
CN(C)S(=O)(=O)Oc1cccc(C(=O)Nc2ccc([N+](=O)[O-])cc2)c1	-168*
COc1ccccc1C(=O)COC(=O)/C=C/c1ccccc1	-69*
COc1cccc(CNC(=O)CCS(=O)(=O)c2ccc3c(c2)NC(=O)CO3)c1	99
Cc1ccc2nc(N/C(=N/S(=O)(=O)c3ccc(F)cc3F)c3ccccc3)sc2c1	-108*
O=Cc1c(-c2ccccc2)cc2oc3ccccc3cc1-2	-119*
COc1ccc(Nc2nccc3c2ncn3C)cc1	21
COc1ccc(Cc2nc(-c3ccc(NC(=O)c4cccnc4)cc3)no2)cc1	75
COc1ccccc1C(=O)NNC(=O)c1cccc([N+](=O)[O-])c1	-62*
Cc1c(O)ccc(/C(Cc2ccc3ccccc3n2)=N\N)c1O	-64*
Cc1cc(C)nc(Nc2n[nH]c(-c3ccccc3Br)n2)n1	-115*
c1ccc2c(Nc3nnc(-c4ccncc4)s3)cccc2c1	-186*
On1c(-c2ccc(Cl)cc2)nc2ccccc21	-146*
CC[n+]1c(/C=C/c2ccc(OC)c(OC)c2)ccc2ccccc21	-117*
SMILES	aSyn 5UTR act
O=C(NC(C(=O)c1ccccc1)n1ccc(=O)[nH]c1=O)c1ccccc1 (configuration not stated)	-208*
Cc1cc2cc(C=C(C#N)C#N)c(Cl)nc2cc1C	-75*
Cc1ccn2c(C(=O)CSc3ccccc3)c(C)nc2c1	-65*
O=C(c1ccco1)N1CCN(c2ccc(Cl)c(Cl)c2)CC1	-121*
COc1ccc(CN2C(=O)CS/C2=N/N=C/c2ccccc2)cc1	-64*
CCOC(=O)N/N=C/c1c(C)nn(-c2ccccc2Cl)c1Cl	-91*
CCOc1cccc(C(=O)Nc2ccc(N3CCCC3)cc2)c1	-66*
O=C(/C=C/c1ccccc1)Nc1cccnc1Oc1ccccc1F	-126*
CCOc1cccc2cc(-c3csc(NC(=O)CCC(=O)NCCCN4CCC(C)CC4)n3)c(=O)oc12	-76*
COc1cc(/C=N/NC(=O)c2cccs2)ccc1OCc1ccccc1	-105*
COc1ccc(N=C(C)C2=C(O)COC2=O)cc1	-93*
O=C(CSc1nnc(COc2ccc(Cl)cc2)o1)N1c2ccccc2CCc2ccccc21	60
O=C(Nc1ccc(N2CCCC2)cc1)c1cccc(Cl)c1Cl	-100*
Fc1cc(F)c2nc(Nc3nc4cc5c(cc4s3)OCO5)sc2c1	-176*
O=C(O)c1ccc(/C=N/N2CCN(c3ccccc3)CC2)cc1	-207*
Nc1c(N=Nc2cccc(Cl)c2)c(=O)[nH]n1-c1ccccc1	-66*
CCc1c(C)c(C#N)c2nc3ccccc3n2c1Cl	105
Cc1ccc(-c2cc(=O)c3ccccc3[nH]2)cc1	-77*
CCOC(=O)C1(Cc2cccc(OC)c2)CCN(Cc2cccc(OCC)c2O)CC1	-69*
Oc1ccc(Br)cc1/C=N/n1cnc2ccccc21	-262*
O=C(Nc1nnc(CC2=CCCCC2)s1)Nc1ccccc1F	-81*
CC(=O)Nc1ccccc1C(=O)C(=O)Nc1ccccc1	-96*
C=CCc1ccc(OCCn2nnc3ccccc32)c(OC)c1	-248*
CC1(C)CN=c2s/c(=C\c3ccc(Cl)cc3)c(=O)n2C1	-111*
COc1ccc2c(c1)C(=O)/C(=C/C=C/c1ccccc1)CC2	-115*
SMILES	aSyn 5UTR act
CC(C)(C)c1ccc(NC(=O)c2ccccc2)c([N+](=O)[O-])c1	-100*
NC(=O)c1cc2c3ccccc3ccn2c1-c1ccccc1	113
Clc1ccccc1-c1ncc(-c2ccccc2)o1	-143*
COc1ccc(NC(=O)c2ccc3ccccc3c2)cc1	-92*
CCOC(=O)N1CCC(=NNc2nc3ccccc3s2)CC1	-112*
CCc1ccc(NC2=NCC(c3ccccc3)S2)cc1 (configuration not stated)	-140*
COc1ccccc1-c1cc2ccccc2[nH]1	-207*
COc1ccc(-c2cc(C(=O)NCC3CCCO3)c3cc(C)ccc3n2)cc1 (configuration not stated)	-67*
O=C(c1ccccc1)c1cnc(Nc2ccccc2Cl)s1	-96*
O=C(CSc1nccn1-c1ncc(C(F)(F)F)cc1Cl)c1ccc(Br)cc1	-195*
O=C(/C=C/c1cccs1)Nc1nc(-c2ccccc2)cs1	-246*
Nc1ccc(C(=O)n2c3ccccc3c3ccccc32)cc1	117
Cc1[nH]c2ccccc2c1N=Nc1ccccc1C(=O)O	-70*
CCOC(=O)c1ccc(N2Cc3ccccc3C2=N)cc1	-78*
Cc1ccc(NC(=O)c2cc(C)on2)cc1	-96*
CC(C)c1ccc(OCc2ccc(C(=O)NN3CCN(C)CC3)o2)cc1	-134*
COc1ccc(-c2nnc(N(C)C(=O)C3CCOC3)s2)cc1 (configuration not stated)	-66*
Cc1cc2ccccn2c1C(=O)Nc1cccc(Cl)c1	-113*
O=C(NCCCc1ccccn1)C1CCC(=O)N(Cc2cccc(F)c2)C1 (configuration not stated)	-117*
CCCCc1ccc(NC(=O)C2CCCC2)cc1	-69*
COc1ccc(Nc2oc(COc3ccc(C)cc3)nc2C#N)cc1	68
Cc1ccc(/C=C/C(=O)Nc2ccccc2C(N)=O)cc1	-86*
Cc1ccc(S(=O)(=O)Nc2cc(-c3nn(C)c(=O)c4ccccc34)ccc2N2CCOCC2)cc1	78
CCc1ccc(N2C(=O)Cc3c2nc(N)c(C#N)c3N)cc1	-160*
CCOC(=O)c1snc(-c2ccc(F)cc2)c1N	-130*
SMILES	aSyn 5UTR act
Cc1ccc(S(=O)(=O)c2cc3ccccc3oc2=O)cc1	-111*
O=C(Nc1nnc(C2CC2)s1)c1cccs1	-74*
O=C(N/N=C/C(Br)=C/c1ccccc1)C1CC1	-195*
O=C(Nc1ccc(Nc2ccccc2)cc1)c1ccc(F)cc1	-75*
Cc1cc(C)n(-c2nc3ccccc3c(=O)n2OCC(=O)OCc2ccccc2)n1	62
Clc1ccccc1CONc1ncnc2nonc12	-91*
O=C(Nc1ccsn1)c1ccc(Cl)cc1Cl	-162*
O=C(Nc1ncc(Cc2ccc(SC(F)F)cc2)s1)c1ccccc1	68
C#CCOc1ccc(/C=C2\SC(=S)N(Cc3cccnc3)C2=O)cc1	-82*
c1ccc2nc(-c3nccs3)ccc2c1	-126*
O=[N+]([O-])c1ccccc1/C=N/OCc1ccccc1	-167*
Cc1oc2cc3oc(=O)cc(C)c3cc2c1C	-88*
COc1cccc(C(=O)Oc2ccccc2/C=C\C(=O)c2cc3ccccc3o2)c1	-192*
COc1ccc(NC(=O)c2ccc([N+](=O)[O-])o2)cc1	-320*

Screening results: PubChem, Broad Institute
